Compounds with a hit are over-represented: about 12% of the library has one in this group of screens.
Pf growth 48h = Primary qHTS for delayed death inhibitors of the malarial parasite plastid, 48 hour incubation; P. falciparum luciferase growth in erythrocytes, 48 h; Potency, µM (doses to about 28.7 µM), for the others: at the top dose activity change, negative = inhibition, hits mostly inhibitors; 310,000 compounds, 5.9% hits; further: on the % scale 0 is the no-effect control and ±100 the full control effect
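Cell-based growth assay: transgenic P. falciparum expressing firefly luciferase, cultured in red cells within RPMI 1640 containing 0.5% w/v Albumax, 24 mM bicarbonate and gentamycin. A drop in luciferase activity indicates inhibition.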
AmpC inh no detg = qHTS Inhibitors of AmpC Beta-Lactamase (assay without detergent) | P00811 | AmpC nitrocefin hydrolysis, absorbance 480 nm, 0.0001% Triton | Potency, µM (doses to about 57.1 µM), for inactives: at the top dose activity change, negative = inhibition, hits mostly inhibitors | 330,000 compounds, 0.52% hits | AID 485341, 2010;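 further: plate controls were no compound for no effect and no enzyme for full effect; nearly all actives have a fitted effect of over 20% in size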
Target sequence (P00811 whole entry, looked up): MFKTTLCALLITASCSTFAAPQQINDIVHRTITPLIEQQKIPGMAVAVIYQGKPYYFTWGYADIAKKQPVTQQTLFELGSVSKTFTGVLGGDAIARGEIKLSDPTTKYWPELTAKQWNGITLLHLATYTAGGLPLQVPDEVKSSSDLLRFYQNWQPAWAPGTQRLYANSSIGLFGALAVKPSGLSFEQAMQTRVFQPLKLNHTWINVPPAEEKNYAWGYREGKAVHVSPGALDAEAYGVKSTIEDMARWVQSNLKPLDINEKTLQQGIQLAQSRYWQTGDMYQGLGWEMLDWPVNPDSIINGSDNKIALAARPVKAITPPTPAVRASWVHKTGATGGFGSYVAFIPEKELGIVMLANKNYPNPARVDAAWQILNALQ
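AmpC (5.3 nM in the dispensed reagent) in 20 mM phosphate pH 7.0 with 0.01% (detergent screen) or 0.0001% Triton X-100 was preincubated with compounds for 15 min at room temperature. Nitrocefin was then added from an 800 uM solution, and hydrolysis was followed at 480 nm.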
Pf growth 96h = Primary qHTS for delayed death inhibitors of the malarial parasite plastid, 96 hour incubation | 320,000 compounds, 6.9% hits | Potency, µM (highest dose often 28.7 µM), for inactives: top-dose activity change, negative = inhibition, most hits filed as inhibitors | P. falciparum luciferase reporter growth, 96 h; further: on the % scale 0 is the no-effect control and ±100 the full control effect
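Delayed-death screen, second-generation endpoint: infected erythrocytes, 2% hematocrit, 0.05% parasitemia final; 96 hours at 37 C, 5% CO2; luciferase detection reagent; luminescence decrease equals reduced growth.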
AmpC detergent = qHTS Inhibitors of AmpC Beta-Lactamase (assay with detergent). Potency, µM (highest dose often 114 µM), for inactives: top-dose activity change, negative = inhibition, actives largely listed as inhibitors. AID 485294, 2010. 370,000 compounds, 0.041% hits. P00811. AmpC hydrolysis of nitrocefin, absorbance 480 nm, 0.01% Triton;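 further: 0% = no-compound wells and -100% = no-enzyme wells; nearly all actives have a fitted effect of over 25% in size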
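AmpC (5.3 nM in the dispensed reagent) in 20 mM phosphate pH 7.0 with 0.01% (detergent screen) or 0.0001% Triton X-100 was preincubated with compounds for 15 min at room temperature. Nitrocefin was then added from an 800 uM solution, and hydrolysis was followed at 480 nm.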
SARS PLP yeast = qHTS of Yeast-based Assay for SARS-CoV PLP; S. cerevisiae expressing SARS-CoV PLpro, growth rescue; Potency, µM (series often up to 32.9 µM), without a hit: top-dose activity, positive = growth rescue, hits mostly activators; 330,000 compounds, 0.19% hits; calls by dose curve; further: 0% is about no effect; nearly all actives have a fitted effect of over 55% in size
Sm TGR inh = qHTS Assay for the Inhibitors of Schistosoma Mansoni Peroxiredoxins. Schistosoma mansoni thioredoxin glutathione reductase (TGR), Q962Y6. purified TGR, DTNB reduction, TNB absorbance 405 nm. Potency, µM (highest dose often 114 µM), without a hit: at the highest dose activity change, negative = inhibition, hits mostly inhibitors. 360,000 compounds, 3% hits. AID 485364, 2010; further: on the % scale 0 is the no-effect control and ±100 the full control effect; nearly all actives have a fitted effect of over 60% in size
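TGR 20 nM + NADPH 100 uM (dispensed conc.), cpd preinc 15 min RT; start with NADPH (500 uM addition) then DTNB (15 mM addition). Kinetic TNB absorbance, 405 nm filter. Four-parameter Hill fit across titration.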
* marks the source's active call; other numbers are inactive results; ? = inconclusive; · = not tested or not shown; [ ] = dose if it differs, or a comment. Unless noted, the call rests on the fitted dose curve; in most records, active means well fitted curve in the direction sought with a large enough effect; inconclusive means small, poorly fitted or top-dose-only effect, or another doubt; inactive means no such curve, though single readings can be large; an effect the other way counts as inactive or inconclusive. Potency means the concentration at half of the fitted maximal effect.

SMILES | Pf growth 48h | AmpC inh no detg | Pf growth 96h | AmpC detergent | SARS PLP yeast | Sm TGR inh
COc1ccc(C2Nc3ccccc3C(=O)N2Cc2ccco2)cc1COc1ccc(NC(C)=O)cc1 (centres undefined) | ? | 36% | 10µM* | -4% | 8% | ?
CCOC(=O)C(C(=O)OCC)C(=O)c1cc(OC)c(OC)c(OC)c1 | 2% | -6% | ? | 0% | -5% | 0%
CC1CN(C(=O)/C=C/c2ccc(SC(F)F)cc2)CC(C)O1 (centres undefined) | -22% | 28% | -15% | 0% | -3% | 6%
COc1ccc(CCn2c(C)cc(C(=O)CN3C(=O)C(=O)N(C4CCCC4)C3=O)c2C)cc1OC | 9.3µM* | 89% | ? | 0% | 4% | 1%
O=C(NCc1ccccc1)C(=O)NCC1COc2ccccc2O1 (centres undefined) | 1% | -19% | 14% | ? | -17% | -4%
O=C(Cn1c(=O)n2nc(-c3cccc(F)c3)nc2c2ccccc21)N1CCN(c2ccccc2F)CC1 | · | · | · | 7% | · | -2%
CC(=O)c1c[nH]c2ccc(C)cc2c1=O | 6.6µM* | -43% | ? | -5% | 4% | 2%
O=C(NC(=S)Nc1cccnc1)c1cccc(Br)c1 | 11% | -22% | 0% | -1% | -8% | 16µM*
O=C(NC(=S)Nc1cccc(F)c1)c1cccc([N+](=O)[O-])c1 | -32% | -28% | 38% | -7% | -1% | 20µM*
O=C(Nc1nnc(SCCC2OCCO2)s1)C1CC(=O)N(c2ccc(F)cc2)C1 (centres undefined) | ? | -11% | 10µM* | 1% | -1% | -5%
CC(C)(C)C(=O)N1CCN(CCN2C(=O)c3cccc4cccc(c34)C2=O)CC1 | -17% | -1% | -29% | 0% | 3% | 1%
O=C(NCCc1nc2ccccc2n1Cc1ccccc1)c1ccco1 | · | · | · | 8% | · | -4%
CSc1ccc(C(=O)N2CCc3ccc(NC(=O)c4ccccn4)cc3C2)cc1 | ? | 28% | 15µM* | 14% | -10% | 8%
N=c1sccn1CC(=O)Nc1ccc(S(N)(=O)=O)cc1 | ? | -9% | ? | -2% | 0% | 45µM*
Cc1ccc(C2=NC(=O)/C(=C/c3cc(O)c(O)c(Br)c3)S2)cc1 | 10µM* | 18µM* | 35% | 2% | 6.3µM* | -32%
C=CCn1c(NCc2ccc(OC)cc2O)nc2ccccc21 | ? | -33% | 2.9µM* | ? | 4% | -6%
CCc1nc2ccccc2n1CCCCOc1ccc(Cl)cc1 | · | · | · | -7% | · | 0%
CC(C)(C)C1CCC(C(=O)Nc2ccccc2N2CCOCC2)CC1 (centres undefined) | 9.3µM* | -2% | ? | 3% | 5% | 21%
COc1ccc(CC(=O)NNC(=O)CCc2ccccc2)cc1OC | 51% | -14% | 13µM* | 3% | -5% | 6%
COc1cccc(COC(=O)C2CCN(S(=O)(=O)c3ccc(C)cc3)CC2)c1OC | ? | -4% | 0% | ? | -3% | 3%
CCOC(=O)C1CCN(Cc2nc3ccc([N+](=O)[O-])cc3c(=O)n2-c2ccc(OC)cc2OC)CC1 | ? | -10% | 2% | 2% | 1% | 32µM*
Cc1cccc(NC(=O)CCCn2c(=S)[nH]c3ccccc3c2=O)c1 | ? | ? | ? | -4% | 0% | -4%
COc1ccccc1C(=O)NCCC(=O)Nc1cccc(S(=O)(=O)N2CCCC2)c1 | 3.3µM* | -7% | ? | -6% | -4% | -5%

Screening data deposited in PubChem BioAssay by National Center for Advancing Translational Sciences (NCATS).
